According to PubChem BioAssay:
Activity calls are given as the source filed them.

What was measured:
[1] = system: PRMT1 (protein arginine N-methyltransferase 1); test: small molecules binding arginine methyltransferase PRMT1 – biochemical, small-molecule microarray, 635 nm fluorescence, primary screen (AID 1088); conditions: higher = more signal;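 note: binding of Prmt1 protein to compounds spotted on small-molecule microarray slides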
[2] = growth effects on S. cerevisiae YJM789 – YJM789 clinical isolate, OD600, 24 h, basal, primary screen (AID 1089); conditions: higher = more signal, called active from +8 up or from −8 down;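 note: growth of clinical yeast isolate S. cerevisiae YJM 789 seeded 1000 cells per well; test concentration not given here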
[3] = S. pombe growth modifiers, basal conditions – strain 972, OD600, 24 h, no modulator, primary screen (AID 1090);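 note: basal condition with compound alone and no growth modifier present; test concentration not given here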; conditions: S. pombe 972 growth, higher = more signal, called active from +8 up or from −8 down
[4] = budding yeast growth modifiers under rapamycin – strain BY4716, OD600, 96 h, primary screen (AID 1091); note: test concentration not given here; conditions: S. cerevisiae BY4716 + rapamycin, higher = more signal, called active from +8 up or from −8 down
[5] = biological target: Torsin-1A-interacting protein 2 (Homo sapiens) (UniProt Q8NFQ8); test: small molecules binding lysate-expressed LULL1 – cell lysate, human LULL1 lysate, 635/667 nm fluorescence, primary screen (AID 1092); conditions: small-molecule microarray, hLULL1 lysate binding, 635 nm fluorescence; higher = more signal;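 note: probe is lysate of COS7 cells overexpressing human LULL1; score merges per-feature 667 nm fluorescence with signal-to-noise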
Sequence of Torsin-1A-interacting protein 2 (Homo sapiens) (Q8NFQ8 whole entry, looked up): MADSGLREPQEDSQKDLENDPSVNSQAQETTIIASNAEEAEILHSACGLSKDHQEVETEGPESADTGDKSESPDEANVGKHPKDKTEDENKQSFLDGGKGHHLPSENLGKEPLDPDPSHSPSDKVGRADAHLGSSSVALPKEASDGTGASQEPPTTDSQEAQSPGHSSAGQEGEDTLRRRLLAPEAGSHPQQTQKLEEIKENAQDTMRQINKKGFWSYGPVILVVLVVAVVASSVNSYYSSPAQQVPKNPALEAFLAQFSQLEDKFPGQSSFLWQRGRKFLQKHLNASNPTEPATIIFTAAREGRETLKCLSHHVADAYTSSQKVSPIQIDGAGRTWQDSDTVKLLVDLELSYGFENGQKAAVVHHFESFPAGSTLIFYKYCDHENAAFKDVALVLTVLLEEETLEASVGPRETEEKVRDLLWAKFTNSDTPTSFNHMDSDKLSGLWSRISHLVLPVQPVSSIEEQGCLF

[6] = optical density change of DRC41 E. coli – strain DRC41, OD650, 24 h, E. coli filamentation project, primary screen (AID 1093);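 note: MC1000 strain lacking acrAB efflux and sulA so SOS filamentation is blocked; test concentration not given here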; conditions: E. coli DRC41 growth, higher = more signal, called active from +8 up or from −8 down
[7] = probe aLefty2 binding to arrayed compounds – biochemical, biotinylated probe, 635/667 nm fluorescence, primary screen (AID 1094); conditions: small-molecule microarray, higher = more signal;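 note: score merges spot fluorescence near 667 nm with spot signal-to-noise ratio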
[8] = system: Noggin (protein binding on small-molecule microarray); test: small molecules binding Noggin protein – biochemical, 635/667 nm fluorescence, primary screen (AID 1095); conditions: 635 nm fluorescence, higher = more signal;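 note: score merges 667 nm feature fluorescence with signal to noise over triplicate slides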
[9] = biological target: Neurogenic locus notch homolog protein 3 (Homo sapiens) (UniProt Q9UM47); test: small molecules binding NOTCH3 protein – biochemical, 635/667 nm fluorescence, primary screen (AID 1096); conditions: small-molecule microarray, 635 nm fluorescence, higher = more signal
Sequence of Neurogenic locus notch homolog protein 3 (Homo sapiens) (Q9UM47 whole entry, looked up): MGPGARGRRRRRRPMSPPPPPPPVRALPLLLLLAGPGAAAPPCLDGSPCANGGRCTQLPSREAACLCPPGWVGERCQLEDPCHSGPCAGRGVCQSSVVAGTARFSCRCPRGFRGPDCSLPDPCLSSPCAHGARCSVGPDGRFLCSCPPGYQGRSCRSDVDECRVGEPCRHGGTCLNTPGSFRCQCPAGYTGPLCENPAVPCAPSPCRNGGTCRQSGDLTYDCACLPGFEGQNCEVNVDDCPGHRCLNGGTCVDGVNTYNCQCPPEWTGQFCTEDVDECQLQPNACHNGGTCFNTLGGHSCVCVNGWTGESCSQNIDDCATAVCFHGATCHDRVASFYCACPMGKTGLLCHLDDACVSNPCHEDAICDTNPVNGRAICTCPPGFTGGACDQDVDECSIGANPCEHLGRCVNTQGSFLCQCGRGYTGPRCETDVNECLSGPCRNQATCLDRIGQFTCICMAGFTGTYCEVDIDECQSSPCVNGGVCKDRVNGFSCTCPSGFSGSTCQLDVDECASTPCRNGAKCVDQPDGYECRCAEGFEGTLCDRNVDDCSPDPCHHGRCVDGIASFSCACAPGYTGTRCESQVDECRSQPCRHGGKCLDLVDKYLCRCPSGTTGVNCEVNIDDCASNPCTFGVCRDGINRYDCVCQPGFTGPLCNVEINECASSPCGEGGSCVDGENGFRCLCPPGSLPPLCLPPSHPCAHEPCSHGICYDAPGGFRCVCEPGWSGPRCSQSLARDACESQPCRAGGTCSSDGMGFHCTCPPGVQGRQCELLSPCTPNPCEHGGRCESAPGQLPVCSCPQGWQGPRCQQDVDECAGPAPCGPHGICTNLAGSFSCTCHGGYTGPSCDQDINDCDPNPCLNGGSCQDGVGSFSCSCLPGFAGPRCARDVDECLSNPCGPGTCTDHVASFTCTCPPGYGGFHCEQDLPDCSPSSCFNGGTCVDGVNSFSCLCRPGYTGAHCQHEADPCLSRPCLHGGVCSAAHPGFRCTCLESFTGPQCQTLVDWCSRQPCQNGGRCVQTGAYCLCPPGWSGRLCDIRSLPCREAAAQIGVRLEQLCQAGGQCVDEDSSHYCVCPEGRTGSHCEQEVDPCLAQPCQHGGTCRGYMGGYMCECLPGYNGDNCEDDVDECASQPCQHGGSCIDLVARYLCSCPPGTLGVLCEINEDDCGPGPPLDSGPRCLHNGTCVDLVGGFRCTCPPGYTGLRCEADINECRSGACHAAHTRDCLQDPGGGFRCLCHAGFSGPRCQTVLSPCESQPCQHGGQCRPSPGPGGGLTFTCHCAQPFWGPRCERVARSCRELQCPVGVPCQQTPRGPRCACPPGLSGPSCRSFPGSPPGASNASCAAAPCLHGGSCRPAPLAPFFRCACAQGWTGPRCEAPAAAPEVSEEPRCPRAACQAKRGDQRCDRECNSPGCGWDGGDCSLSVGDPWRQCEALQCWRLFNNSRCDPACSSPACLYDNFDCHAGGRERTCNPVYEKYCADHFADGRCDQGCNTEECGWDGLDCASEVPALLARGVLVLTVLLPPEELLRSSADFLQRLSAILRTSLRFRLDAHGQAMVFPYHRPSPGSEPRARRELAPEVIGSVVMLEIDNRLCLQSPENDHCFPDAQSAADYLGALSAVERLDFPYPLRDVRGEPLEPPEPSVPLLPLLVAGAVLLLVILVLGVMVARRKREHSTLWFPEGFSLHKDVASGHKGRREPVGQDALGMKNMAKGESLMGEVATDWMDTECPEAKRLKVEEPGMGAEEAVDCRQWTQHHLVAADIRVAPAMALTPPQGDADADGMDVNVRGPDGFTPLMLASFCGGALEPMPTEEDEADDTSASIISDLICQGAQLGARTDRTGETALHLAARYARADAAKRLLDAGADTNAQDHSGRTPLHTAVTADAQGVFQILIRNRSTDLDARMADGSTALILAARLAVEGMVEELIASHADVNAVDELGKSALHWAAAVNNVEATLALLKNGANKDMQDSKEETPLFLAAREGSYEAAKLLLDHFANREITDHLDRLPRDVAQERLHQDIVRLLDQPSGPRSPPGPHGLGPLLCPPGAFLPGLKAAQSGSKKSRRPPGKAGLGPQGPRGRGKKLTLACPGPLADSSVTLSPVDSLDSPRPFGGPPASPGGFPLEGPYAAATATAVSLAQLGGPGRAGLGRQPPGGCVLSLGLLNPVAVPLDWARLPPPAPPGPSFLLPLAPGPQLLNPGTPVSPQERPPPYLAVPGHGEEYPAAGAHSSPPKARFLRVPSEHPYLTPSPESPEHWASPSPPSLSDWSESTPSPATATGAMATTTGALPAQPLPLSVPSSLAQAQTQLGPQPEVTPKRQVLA

[10] = probe aEGFR binding to arrayed compounds – biochemical, biotinylated probe, 635/667 nm fluorescence, primary screen (AID 1097); conditions: small-molecule microarray, higher = more signal;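 note: probe is a biotinylated anti-EGFR antibody binding compounds printed on slides; score combines fluorescence near 667 nm and signal to noise of each spot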

With `COc1cc(NN2C(C(O)c3ccc(N(C)C)cc3)C=CC3C(=O)N(c4ccccc4)C(=O)C32)cc(OC)c1OC` (stereo not given) the composite z-score [1] was 0.824, the z-score [2] was 0.146 (inactive) and the z-score [3] was -0.424 (inactive). The z-score [4] was -0.363 (inactive), the composite z-score [5] was 1.4 and the z-score [6] was -1.58 (inactive). The composite z-score [7] was 0.473, the composite z-score [8] was -0.308 and the composite z-score [9] was 0.544. The composite z-score [10] was 0.0955.
For `CCOC(=O)C[C@H]1[C@H](OC(=O)c2ccc(C(=O)c3ccccc3)cc2)[C@@H](NC(=O)C2CCCCC2)c2cc(OCCCO)ccc2N1C(=O)c1ccc2ccccc2n1`, the composite z-score [1] was 1.34, the z-score [2] was -0.882 (inactive) and the z-score [3] was 0.708 (inactive). The z-score [4] was 0.276 (inactive), the composite z-score [5] was 2.01 and the z-score [6] was 1.25 (inactive). It also gave a composite z-score [7] of -0.02, a composite z-score [8] of 0.887 and a composite z-score [9] of 1.13. It also gave a composite z-score [10] of 0.0213.
For `[N-]=[N+]=NCc1ccccc1C[C@@]1(C(N)=O)N=C(c2ccc(OCCCO)cc2)O[C@@H]1c1ccccc1`, the composite z-score [1] was 1.56, the z-score [2] was -0.144 (inactive) and the z-score [3] was 0.0313 (inactive). The z-score [4] was 13.3 (active), the composite z-score [5] was 3.59 and the z-score [6] was -0.412 (inactive). For the same molecule, the composite z-score [7] was 0.149, the composite z-score [8] was -0.734 and the composite z-score [9] was -0.15. The composite z-score [10] was -0.108.
For `COCCOC(=O)N1C(=O)[C@@]2(c3ccccc31)[C@H](C(=O)NC[C@H](O)c1ccccc1)[C@H]1C(=O)O[C@H](c3ccccc3)[C@H](c3ccccc3)N1[C@@H]2c1ccc(O)cc1`, the composite z-score [1] was 1.53, the z-score [2] was 0.787 (inactive) and the z-score [3] was 0.259 (inactive). The z-score [4] was 2.83 (inactive), the composite z-score [5] was 3.01 and the z-score [6] was 1.14 (inactive). For the same molecule, the composite z-score [7] was -0.109, the composite z-score [8] was 0.915 and the composite z-score [9] was 1.05. The composite z-score [10] was 0.569.
With `Cc1ccc(C(C)CC(O)C2C=CC3C(=O)N(c4ccccc4)C(=O)C3N2Nc2ccccc2)o1` (stereo not given) the composite z-score [1] was 1.53, the z-score [2] was 0.568 (inactive) and the z-score [3] was -0.132 (inactive). For the same molecule, the z-score [4] was 0.144 (inactive), the composite z-score [5] was 3.09 and the z-score [6] was -0.866 (inactive). The composite z-score [7] was 0.326, the composite z-score [8] was -0.0381 and the composite z-score [9] was 1.04. It also gave a composite z-score [10] of 0.216.
For `Cc1ccc(NN2C(C(O)c3c(F)cccc3Cl)C=CC3C(=O)N(C4CCCCC4)C(=O)C32)cc1` (stereo not given), the composite z-score [1] was 1.43, the z-score [2] was -0.58 (inactive) and the z-score [3] was -0.362 (inactive). The z-score [4] was -0.262 (inactive), the composite z-score [5] was 3.02 and the z-score [6] was -0.0346 (inactive). For the same molecule, the composite z-score [7] was 0.184, the composite z-score [8] was -0.203 and the composite z-score [9] was 1.05. The composite z-score [10] was 0.0708.
For `CCCC1(C(=O)OC)C=C2C(=C(C)C(=O)C2C)CN1` (stereo not given), the composite z-score [1] was -1.06, the z-score [2] was -0.105 (inactive) and the z-score [3] was 0.883 (inactive). For the same molecule, the z-score [4] was 0.578 (inactive), the composite z-score [5] was 0.941 and the z-score [6] was -0.827 (inactive). For the same molecule, the composite z-score [7] was 0.0932, the composite z-score [8] was -0.0743 and the composite z-score [9] was -0.0768. For the same molecule, the composite z-score [10] was -0.0828.
In the case of `CS(=O)(=O)CCOC(=O)C1=CC(c2ccc(CO)cc2)=CC(C2CC2)N(Cc2sc3ccccc3c2Cl)C=C1C(=O)OCCS(C)(=O)=O` (stereo not given), the composite z-score [1] is reported as 1.46, the z-score [2] is reported as -0.348 (inactive) and the z-score [3] is reported as -3.82 (inactive). For the same molecule, the z-score [4] was -1.23 (inactive), the composite z-score [5] was 1.67 and the z-score [6] was -3.01 (inactive). The composite z-score [7] was 0.106, the composite z-score [8] was 0.471 and the composite z-score [9] was 0.946. It also gave a composite z-score [10] of -0.0188.
For `Cc1ccccc1C(O)C1C=CC2C(=O)NC(=O)C2N1Nc1ccccn1` (stereo not given), the composite z-score [1] was 0.049, the z-score [2] was 0.833 (inactive) and the z-score [3] was 0.459 (inactive). For the same molecule, the z-score [4] was 0.0715 (inactive), the composite z-score [5] was 1.6 and the z-score [6] was -0.957 (inactive). It also gave a composite z-score [7] of 0.0361, a composite z-score [8] of 0.232 and a composite z-score [9] of -0.308. For the same molecule, the composite z-score [10] was 0.092.
For `NC(=O)NCC#Cc1ccc2c(c1)[C@]1(C(=O)N2)[C@H](C(=O)N2CCN(c3ncccn3)CC2)[C@H]2C(=O)O[C@H](c3ccccc3)[C@H](c3ccccc3)N2[C@@H]1c1ccc(O)cc1`, the composite z-score [1] was 1.33, the z-score [2] was 0.541 (inactive) and the z-score [3] was -0.281 (inactive). The z-score [4] was 0.971 (inactive), the composite z-score [5] was 0.828 and the z-score [6] was -0.653 (inactive). It also gave a composite z-score [7] of 0.109, a composite z-score [8] of 0.517 and a composite z-score [9] of 1.08. For the same molecule, the composite z-score [10] was 0.0283.
With `COC(=O)c1c(CC[C@@H](CO)NC(=O)N[C@@H](C)Cn2cc(-c3ccccn3)nn2)oc(C(C)=O)c1C(=O)OC` the composite z-score [1] was 1.39, the z-score [2] was -0.441 (inactive) and the z-score [3] was -0.705 (inactive). The z-score [4] was 0.198 (inactive), the composite z-score [5] was 1.42 and the z-score [6] was -0.608 (inactive). The composite z-score [7] was -0.115, the composite z-score [8] was 1.43 and the composite z-score [9] was 0.794. The composite z-score [10] was -0.164.
For `CCCCC=C[C@@H](NC(=O)OCc1ccccc1Cl)c1ccccc1`, the composite z-score [1] was 1.48, the z-score [2] was 0.952 (inactive) and the z-score [3] was 1.18 (inactive). For the same molecule, the z-score [4] was 2.28 (inactive), the composite z-score [5] was 2.9 and the z-score [6] was -1.48 (inactive). For the same molecule, the composite z-score [7] was 1.09, the composite z-score [8] was 1.34 and the composite z-score [9] was 1.02. The composite z-score [10] was 0.98.
With `COC(=O)C1=CC(CCCO)=CC(c2cccs2)N(C)C=C1C(=O)OC` (stereo not given) the composite z-score [1] was 0.0782, the z-score [2] was 0.112 (inactive) and the z-score [3] was 0.009 (inactive). The z-score [4] was 0.241 (inactive), the composite z-score [5] was 1.6 and the z-score [6] was 0.39 (inactive). For the same molecule, the composite z-score [7] was 0.0099, the composite z-score [8] was -0.561 and the composite z-score [9] was 0.275. The composite z-score [10] was -0.0034.
In the case of `CN(C)CCCCCCNC(=O)[C@@H]1C[C@@H]2C(=O)N3CCC[C@H]3C(=O)N2[C@@H]1c1cccc(OCCO)c1`, the composite z-score [1] is reported as 1.54, the z-score [2] is reported as 0.108 (inactive) and the z-score [3] is reported as -0.177 (inactive). For the same molecule, the z-score [4] was 1.04 (inactive), the composite z-score [5] was 1.66 and the z-score [6] was -0.395 (inactive). For the same molecule, the composite z-score [7] was -0.0664, the composite z-score [8] was 1.54 and the composite z-score [9] was 1.06. It also gave a composite z-score [10] of 0.193.
For `CCCCC(CC)C(O)C1C=CC2C(=O)N(c3ccccc3)C(=O)C2N1Nc1ccccc1F` (stereo not given), the composite z-score [1] was 1.53, the z-score [2] was -0.802 (inactive) and the z-score [3] was 1.53 (inactive). For the same molecule, the z-score [4] was 0.314 (inactive), the composite z-score [5] was 2.64 and the z-score [6] was 0.379 (inactive). The composite z-score [7] was 0.222, the composite z-score [8] was 0.0782 and the composite z-score [9] was 0.822. For the same molecule, the composite z-score [10] was -0.162.
